Source: PubChem
CapD inh: blocks the Bacillus anthracis CapD enzyme; purified CapD enzyme, fluorescence intensity read-out; active compounds read low; AID 492967; z-score (no concentration beside the values); actives 0.23% (n = 140,000); in the data active = z-score mostly below about -2.9, no sharp cut-off; inactive = mostly above about -1.9
The depositor's hits bear a star. This excerpt belongs to a sample that is enriched for hits.

SMILES | CapD inh
C=CCN1C(=O)/C(=C/c2ccco2)C(=O)NC1=S | -4.65*
CCOC(=O)c1c(C)cc(C)[nH]c1=S | -4.85*
CCC(=O)Nc1cccc(C(=O)N/N=C/c2ccccc2C#N)c1 | 0.55
CCc1ccc(-n2c(=S)sc3c(=O)[nH]c(SCC(=O)O)nc32)cc1 | -4.3*
CN(C)C(=O)c1cccc2c1NC(c1ccc(Br)cc1)C1CC=CC21 (configuration not stated) | -0.475
COc1ccccc1Oc1ccccc1C(=O)N1CCCCCC1 | -0.32
CC1=NN(c2ccccc2)C(=O)/C1=C\c1c(O)n(-c2ccc(F)cc2)[nH]c1=O | -1.23
CC(=O)Nc1ccc(NC(=O)c2ccco2)cc1 | 0.425
O=C(NCc1ccco1)NCC(F)(F)F | -0.39
CCc1ccc(N(C)S(=O)(=O)c2ccc3[nH]cc(C(=O)N4CCCCCC4)c(=O)c3c2)cc1 | -0.01
O=C(N/N=C/c1cc(Cl)cc(Cl)c1O)N/N=C/c1cc(Cl)cc(Cl)c1O | -1.6
CCCNC(=O)Cc1ncn[nH]1 | 1.89
Cc1ccc2scc(N3CCOCC3)c(=O)c2c1 | -4.17*
CS(=O)(=O)c1ccc(C(=O)Nc2ccccc2)cc1 | -2.85*
CO/N=C(\CS(=O)Cc1ccc(OC)cc1)c1ccc(Cl)cc1 (configuration not stated) | 0.32
Fc1ccc(C2C3=C(Nc4ncnn42)c2ccccc2OC3c2ccc(Cl)cc2)cc1 (configuration not stated) | 0.93
O=C1CCCC2=C1C(c1cccs1)Nc1ccccc1N2 (configuration not stated) | -3.55*
O=C(NCc1ccccc1)Nc1ccccc1 | -0.625
COC(=O)c1ccc(Br)o1 | 0.405
Cc1noc(/C=C/N(C)C)c1S(=O)(=O)N(C)c1ccc(C(C)C)cc1 | -2.9
N#C/C(=C\C=C\c1ccco1)c1nc2c(s1)CCCC2 | -3.58
COCCNC(=O)c1ccc(-c2cnn(C(C)C)c2)nc1 | 3.58
COc1ccc(CCn2c(-c3cc(C)ccc3C)csc2=Nc2cccc(C(F)(F)F)c2)cc1OC | -0.225
O=C(NCc1ccco1)C1c2ccccc2Oc2ccccc21 | 0
O=C(O)CN1C(=O)/C(=C\c2cc([N+](=O)[O-])ccc2Cl)SC1=S | -1.45
SMILES | CapD inh
O=C1CCCC2=C1C(c1ccncc1)Nc1ccccc1N2 (configuration not stated) | -1.67
C(=Nc1ccccc1)c1ccccc1 | 0.1
N#C/C(=C\C=C\c1ccco1)C(N)=S | -12.3*
CC1(C)Cc2c(c(=O)n(-c3ccccc3)c3ncnc(N)c23)CO1 | -1.29
NCCSc1sc(=S)sc1SCCN | -0.58
COc1cccc(-c2cc(C(F)(F)F)nc(-n3cccn3)n2)c1 | -3.4*
CCOc1nc(S(=O)(=O)c2ccc(C)cc2)c(Cl)s1 | -0.155
Cc1ccc(N/N=C2/CCCNC2=O)cc1 | -2.66
COc1c(C#N)sc2ccccc12 | -0.385
Cc1oc(N)c(C#N)c1C | 0.37
CCc1ccc(NC(=O)C(C)OC(=O)c2ccncc2)cc1 (configuration not stated) | -0.65
CCOc1ccc(N(CC(=O)NCCSc2ccccn2)S(=O)(=O)c2ccc(SC)cc2)cc1 | -0.155
Cc1ccc(N2CCN(S(=O)(=O)c3cccc(Cl)c3Cl)CC2C)cc1 (configuration not stated) | -0.375
Cc1cc(C)c(S(=O)(=O)Nc2ccc3c(c2)OCO3)c(C)c1 | -0.745
O=C(Nc1ccc(C(=O)c2ccccc2)cc1)c1ccccc1 | -1.41
CC(=O)Oc1ccc2ccccc2c1/C=N/c1oc(-c2ccccc2)c(-c2ccccc2)c1C#N | 1.33
CCc1c(C)nc(N)nc1N1NC1=S | -1.04
CCc1ccc(NS(=O)(=O)c2ccc3[nH]cc(C(=O)N(CC)CC)c(=O)c3c2)cc1 | -0.21
Cc1ccc(-c2cccc(=O)o2)cc1 | -3.96*
Cc1ccc(C)n1NC(=O)c1ccco1 | 0.055
C=CCN1C(=O)/C(=C\c2ccccc2)C(C(=O)OC)=C1C | -1.31
CCCCc1c(C)nc(N)[nH]c1=O | 0.435
Cc1cc(-c2ccc(C(C)C)c(S(=O)(=O)NC3CCCC3)c2)on1 | -1.44
COc1cccc2cc(-c3csc(NC(=O)CCC(=O)NC4CCC(C)CC4)n3)c(=O)oc12 (configuration not stated) | 3.15
CCCCN(Cc1ccccc1)Cc1ccccc1O | -0.065
SMILES | CapD inh
C=C1C(C(=O)NCc2ccco2)C1C(=O)NCc1ccco1 (configuration not stated) | -10.2*
O=C(Nc1ccc(N2CCOCC2)cc1)Nc1ccc2nc(-c3ccco3)c(-c3ccco3)nc2c1 | -3.72
Cc1cccc(-c2noc(CN(C(=O)Cc3ccccc3)C(C)C)n2)c1 | -0.195
CCOC(=O)c1[nH]c(C)cc1C | -0.645
O=C(O)[C@@H]1CSC(c2cccs2)N1 (some centres not stated) | -1.61
COc1cc(/C=C2\C(=O)NC(=S)N(c3ccc(Cl)cc3)C2=O)cc([N+](=O)[O-])c1O | -2.81
N=C1/C(=C\c2ccc(-c3cccc(C(=O)O)c3)o2)C(=O)N=C2SC(N3CCCCC3)=NN12 | -3.81*
N#Cc1ccc(C(=S)N2CCOCC2)cc1 | 0.01
O=C(O)CCCC(=O)Nc1ccccc1Oc1ccccc1 | -1.98*
COc1ccc(C(=O)Nc2cc(C(C)=O)c(/C=C/N(C)C)oc2=O)cc1 | -0.615
COc1ccccc1N1C(=O)NC(=O)/C(=C\c2cc(OC)c(O)c(OC)c2)C1=O | -1.6
CCc1ccc(NS(=O)(=O)c2ccc3[nH]cc(C(=O)N4CCCC4)c(=O)c3c2)cc1 | -5.94*
N#COc1ccc(Oc2ccc(OC#N)cc2)cc1 | -4.94*
CCOc1ccc(C2C(N3C(=O)c4c(Cl)c(Cl)c(Cl)c(Cl)c4C3=O)C(=O)N2c2cccc(Cl)c2C)cc1 (configuration not stated) | -0.445
CCO/C=C1\SC(=S)N(/N=C/c2cccc(Cl)c2)C1=O | -4.42*
Cc1ccc(N2C(=O)/C(=C\c3ccc(-c4ccccc4C(=O)O)o3)C(=O)NC2=S)cc1 | 3
N#C/C(=C\c1ccco1)C(=O)C1CC1 | -4.28*
Cc1c(CC(Cl)(Cl)Cl)c2c(n1-c1ccc(Br)cc1)CC(C)(C)CC2=O | -0.165
O=C1c2cccc3cccc(c23)C(=O)N1CC1CCN(CC(O)COCc2ccc(Cl)cc2)CC1 (configuration not stated) | 9.61
O=C(CN1C(=O)S/C(=C\c2c(Cl)cccc2Cl)C1=O)Nc1cccnc1 | 0.185
O=C(OCc1ccc(C(F)(F)F)c(F)c1F)N1CCN(Cc2ccc(Oc3ccccc3)cc2)CC1 | -0.08
CC(C(=O)O)N1C(=O)/C(=C/c2ccccc2Cl)SC1=S (configuration not stated) | -1.79
CC1=C(C(=O)Nc2ccc(Br)cn2)C(c2cccc(Cl)c2)C2=C(CCCC2=O)N1 (configuration not stated) | 18.3
COc1ccc(/C=N/n2c(N(C(C)=O)C(C)=O)nc(-c3ccccc3)c2-c2ccccc2)cc1 | -1.35
CCOC(=O)/C(C#N)=C/Nc1ccn[nH]1 | -1.89
CCN(c1ccccc1)c1cc(N(C)C)c2nonc2c1[N+](=O)[O-] | 0.315
Nc1nnc(N2CCCCC2)s1 | -0.375
CCc1c(C)[nH]c(N)nc1=S | -4.37*
COC(=O)c1cccc(-c2ccc(/C=C3\SC(=N)N(c4nccs4)C3=O)o2)c1 | 0.185
CCOC(=O)C1=C(C)N=c2s/c(=C3\C(=O)N(C(C)=O)c4ccccc43)c(=O)n2C1c1cccc([N+](=O)[O-])c1 (configuration not stated) | -0.165
